# Residue numbers refer to the chain shown, from its start.
# Columns and labels:
# Assay in all cases: PBM; 200 nM protein, PBS
# Settings in all cases: dsDNA, one strand shown
# HOXA4 [1] = target: HOXA4 (Homo sapiens, UniProt Q00056 201-287, W262R)
# HOXA4 [2] = target: HOXA4 (Homo sapiens, UniProt Q00056 201-287, R217L)
# HOXD13 [3] = target: HOXD13 (Homo sapiens, UniProt P35453 263-343, T313R)
# HOXD13 [4] = target: HOXD13 (Homo sapiens, UniProt P35453 263-343)
# HOXA4 [5] = target: HOXA4 (Homo sapiens, UniProt Q00056 201-287)
# Sequence of HOXA4 (Homo sapiens, UniProt Q00056 201-287) (Q00056 201-287): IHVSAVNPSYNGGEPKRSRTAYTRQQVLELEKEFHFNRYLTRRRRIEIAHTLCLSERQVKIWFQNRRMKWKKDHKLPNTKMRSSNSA
# HOXD13 [6] = target: HOXD13 (Homo sapiens, UniProt P35453 263-343, T313A)
# Sequence of HOXD13 (Homo sapiens, UniProt P35453 263-343, T313A) (P35453 263-343 T313A): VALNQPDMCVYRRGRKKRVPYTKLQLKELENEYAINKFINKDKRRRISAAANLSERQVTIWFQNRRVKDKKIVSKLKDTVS
# HOXA4 [7] = target: HOXA4 (Homo sapiens, UniProt Q00056 201-287, W262F)
# Sequence of HOXA4 (Homo sapiens, UniProt Q00056 201-287, W262F) (Q00056 201-287 W262F): as the sequence (Q00056 201-287) above, with W62F counted along it
# HOXA2 [8] = target: HOXA2 (Homo sapiens, UniProt O43364 129-215, R185T)
# Sequence of HOXA2 (Homo sapiens, UniProt O43364 129-215, R185T) (O43364 129-215 R185T): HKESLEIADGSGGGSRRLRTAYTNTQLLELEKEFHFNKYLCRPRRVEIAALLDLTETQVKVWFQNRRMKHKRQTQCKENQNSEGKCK
# HOXA2 [9] = target: HOXA2 (Homo sapiens, UniProt O43364 129-215, R185K)
# Sequence of HOXA2 (Homo sapiens, UniProt O43364 129-215, R185K) (O43364 129-215 R185K): as the sequence (O43364 129-215 R185T) above, with T57K counted along it
# VAX1 [10] = target: VAX1 (Homo sapiens, UniProt Q5SQQ9 86-172)
# Sequence of VAX1 (Homo sapiens, UniProt Q5SQQ9 86-172) (Q5SQQ9 86-172): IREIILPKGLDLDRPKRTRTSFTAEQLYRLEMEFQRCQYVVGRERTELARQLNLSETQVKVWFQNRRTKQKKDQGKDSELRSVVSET
# VAX1 [11] = target: VAX1 (Homo sapiens, UniProt Q5SQQ9 86-172, T142I)
# Sequence of VAX1 (Homo sapiens, UniProt Q5SQQ9 86-172, T142I) (Q5SQQ9 86-172 T142I): as the sequence (Q5SQQ9 86-172) above, with T57I counted along it
# HOXA2 [12] = target: HOXA2 (Homo sapiens, UniProt O43364 129-215, Y150S)
# Sequence of HOXA2 (Homo sapiens, UniProt O43364 129-215, Y150S) (O43364 129-215 Y150S): as the sequence (O43364 129-215 R185T) above, with Y22S, T57R counted along it
# HOXA2 [13] = target: HOXA2 (Homo sapiens, UniProt O43364 129-215)
# Sequence of HOXA2 (Homo sapiens, UniProt O43364 129-215) (O43364 129-215): as the sequence (O43364 129-215 R185T) above, with T57R counted along it
# VAX1 [14] = target: VAX1 (Homo sapiens, UniProt Q5SQQ9 86-172, K157R)
# Sequence of VAX1 (Homo sapiens, UniProt Q5SQQ9 86-172, K157R) (Q5SQQ9 86-172 K157R): as the sequence (Q5SQQ9 86-172) above, with K72R counted along it
# MSX2 [15] = target: MSX2 (Homo sapiens, UniProt P35548 130-214, R199I)
# Sequence of MSX2 (Homo sapiens, UniProt P35548 130-214, R199I) (P35548 130-214 R199I): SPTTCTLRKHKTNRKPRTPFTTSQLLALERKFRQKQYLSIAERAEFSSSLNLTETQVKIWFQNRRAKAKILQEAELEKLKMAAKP
# MSX2 [16] = target: MSX2 (Homo sapiens, UniProt P35548 130-214)
# Sequence of MSX2 (Homo sapiens, UniProt P35548 130-214) (P35548 130-214): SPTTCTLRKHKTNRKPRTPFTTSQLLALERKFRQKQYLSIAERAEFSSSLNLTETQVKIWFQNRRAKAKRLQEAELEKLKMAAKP
# MSX2 [17] = target: MSX2 (Homo sapiens, UniProt P35548 130-214, F161Y)
# Sequence of MSX2 (Homo sapiens, UniProt P35548 130-214, F161Y) (P35548 130-214 F161Y): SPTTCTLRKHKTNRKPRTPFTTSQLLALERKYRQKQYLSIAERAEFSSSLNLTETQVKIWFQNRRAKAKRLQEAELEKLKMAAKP
# HOXB6 [18] = target: HOXB6 (Homo sapiens, UniProt P17509 132-218, K202E)
# Sequence of HOXB6 (Homo sapiens, UniProt P17509 132-218, K202E) (P17509 132-218 K202E): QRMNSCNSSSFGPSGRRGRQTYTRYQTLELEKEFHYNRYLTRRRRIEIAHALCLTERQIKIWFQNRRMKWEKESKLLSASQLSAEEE
# HOXB6 [19] = target: HOXB6 (Homo sapiens, UniProt P17509 132-218)
# Sequence of HOXB6 (Homo sapiens, UniProt P17509 132-218) (P17509 132-218): as the sequence (P17509 132-218 K202E) above, with E71K counted along it
# NKX2-6 [20] = target: T1, NKX2-6 (Homo sapiens, UniProt A6NCS4 118-204)
# T1 sequence: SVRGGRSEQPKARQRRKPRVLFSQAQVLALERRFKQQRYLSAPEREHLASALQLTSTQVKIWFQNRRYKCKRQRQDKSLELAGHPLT
# NKX2-6 [21] = target: T2, NKX2-6 (Homo sapiens, UniProt A6NCS4 118-204, F151L)
# T2 sequence: T1 sequence with F34L
# Sequence of HOXA4 (Homo sapiens, UniProt Q00056 201-287, R217L) (Q00056 201-287 R217L): as the sequence (Q00056 201-287) above, with R17L counted along it
# Sequence of HOXA4 (Homo sapiens, UniProt Q00056 201-287, W262R) (Q00056 201-287 W262R): as the sequence (Q00056 201-287) above, with W62R counted along it
# Sequence of HOXD13 (Homo sapiens, UniProt P35453 263-343) (P35453 263-343): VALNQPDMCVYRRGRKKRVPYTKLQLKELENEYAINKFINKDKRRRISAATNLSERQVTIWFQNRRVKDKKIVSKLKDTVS
# Sequence of HOXD13 (Homo sapiens, UniProt P35453 263-343, T313R) (P35453 263-343 T313R): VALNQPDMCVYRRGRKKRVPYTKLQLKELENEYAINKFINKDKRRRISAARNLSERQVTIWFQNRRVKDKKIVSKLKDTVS
sequence,measurement,setting,value
CCCCAAGG,binding signal,HOXA4 [1],"9.82 upbm affinity estimate (log intensity, higher = more binding, comparable within an allelic series)"
same,binding signal,HOXA4 [2],"9.69 upbm affinity estimate (log intensity, higher = more binding, comparable within an allelic series)"
same,binding signal,HOXD13 [3],"9.45 upbm affinity estimate (log intensity, higher = more binding, comparable within an allelic series)"
same,binding signal,HOXD13 [4],"9.55 upbm affinity estimate (log intensity, higher = more binding, comparable within an allelic series)"
same,binding signal,HOXA4 [5],"9.65 upbm affinity estimate (log intensity, higher = more binding, comparable within an allelic series)"
same,binding signal,HOXD13 [6],"9.53 upbm affinity estimate (log intensity, higher = more binding, comparable within an allelic series)"
same,binding signal,HOXA4 [7],"9.86 upbm affinity estimate (log intensity, higher = more binding, comparable within an allelic series)"
ATAATGAG,binding signal,HOXA4 [1],"10.5 upbm affinity estimate (log intensity, higher = more binding, comparable within an allelic series)"
same,binding signal,HOXA2 [8],"12.5 upbm affinity estimate (log intensity, higher = more binding, comparable within an allelic series)"
same,binding signal,HOXA4 [2],"11.8 upbm affinity estimate (log intensity, higher = more binding, comparable within an allelic series)"
same,binding signal,HOXA2 [9],"13.2 upbm affinity estimate (log intensity, higher = more binding, comparable within an allelic series)"
same,binding signal,HOXA4 [5],"13.6 upbm affinity estimate (log intensity, higher = more binding, comparable within an allelic series)"
same,binding signal,VAX1 [10],"12.8 upbm affinity estimate (log intensity, higher = more binding, comparable within an allelic series)"
same,binding signal,VAX1 [11],"12.6 upbm affinity estimate (log intensity, higher = more binding, comparable within an allelic series)"
same,binding signal,HOXA2 [12],"10.8 upbm affinity estimate (log intensity, higher = more binding, comparable within an allelic series)"
same,binding signal,HOXA4 [7],"11.2 upbm affinity estimate (log intensity, higher = more binding, comparable within an allelic series)"
same,binding signal,HOXA2 [13],"12.3 upbm affinity estimate (log intensity, higher = more binding, comparable within an allelic series)"
same,binding signal,VAX1 [14],"12.5 upbm affinity estimate (log intensity, higher = more binding, comparable within an allelic series)"
GAAGGGGA,binding signal,HOXA4 [1],"9.88 upbm affinity estimate (log intensity, higher = more binding, comparable within an allelic series)"
same,binding signal,HOXA4 [2],"9.89 upbm affinity estimate (log intensity, higher = more binding, comparable within an allelic series)"
same,binding signal,HOXA4 [5],"9.82 upbm affinity estimate (log intensity, higher = more binding, comparable within an allelic series)"
same,binding signal,HOXA4 [7],"10 upbm affinity estimate (log intensity, higher = more binding, comparable within an allelic series)"
AGGGCGGG,binding signal,HOXA4 [1],"9.85 upbm affinity estimate (log intensity, higher = more binding, comparable within an allelic series)"
same,binding signal,HOXA4 [2],"9.99 upbm affinity estimate (log intensity, higher = more binding, comparable within an allelic series)"
same,binding signal,MSX2 [15],"9.58 upbm affinity estimate (log intensity, higher = more binding, comparable within an allelic series)"
same,binding signal,HOXA4 [5],"10 upbm affinity estimate (log intensity, higher = more binding, comparable within an allelic series)"
same,binding signal,MSX2 [16],"9.55 upbm affinity estimate (log intensity, higher = more binding, comparable within an allelic series)"
same,binding signal,MSX2 [17],"9.62 upbm affinity estimate (log intensity, higher = more binding, comparable within an allelic series)"
same,binding signal,HOXA4 [7],"10.1 upbm affinity estimate (log intensity, higher = more binding, comparable within an allelic series)"
GGGGCACC,binding signal,HOXA4 [1],"9.71 upbm affinity estimate (log intensity, higher = more binding, comparable within an allelic series)"
same,binding signal,HOXB6 [18],"8.98 upbm affinity estimate (log intensity, higher = more binding, comparable within an allelic series)"
same,binding signal,HOXA4 [2],"9.76 upbm affinity estimate (log intensity, higher = more binding, comparable within an allelic series)"
same,binding signal,HOXA4 [5],"9.9 upbm affinity estimate (log intensity, higher = more binding, comparable within an allelic series)"
same,binding signal,HOXA4 [7],"9.88 upbm affinity estimate (log intensity, higher = more binding, comparable within an allelic series)"
same,binding signal,HOXB6 [19],"8.89 upbm affinity estimate (log intensity, higher = more binding, comparable within an allelic series)"
AGGGGGCA,binding signal,HOXA4 [1],"9.67 upbm affinity estimate (log intensity, higher = more binding, comparable within an allelic series)"
same,binding signal,HOXA4 [2],"9.81 upbm affinity estimate (log intensity, higher = more binding, comparable within an allelic series)"
same,binding signal,HOXA4 [5],"9.88 upbm affinity estimate (log intensity, higher = more binding, comparable within an allelic series)"
same,binding signal,HOXA4 [7],"9.82 upbm affinity estimate (log intensity, higher = more binding, comparable within an allelic series)"
CCCGTGTC,binding signal,HOXA4 [1],"9.85 upbm affinity estimate (log intensity, higher = more binding, comparable within an allelic series)"
same,binding signal,HOXA4 [2],"9.73 upbm affinity estimate (log intensity, higher = more binding, comparable within an allelic series)"
same,binding signal,NKX2-6 [20],"9.5 upbm affinity estimate (log intensity, higher = more binding, comparable within an allelic series)"
same,binding signal,HOXA4 [5],"9.62 upbm affinity estimate (log intensity, higher = more binding, comparable within an allelic series)"
same,binding signal,NKX2-6 [21],"9.22 upbm affinity estimate (log intensity, higher = more binding, comparable within an allelic series)"
same,binding signal,HOXA4 [7],"9.79 upbm affinity estimate (log intensity, higher = more binding, comparable within an allelic series)"
CCCCGACC,binding signal,HOXA4 [1],"9.87 upbm affinity estimate (log intensity, higher = more binding, comparable within an allelic series)"
same,binding signal,HOXA4 [2],"9.84 upbm affinity estimate (log intensity, higher = more binding, comparable within an allelic series)"
same,binding signal,HOXA4 [5],"9.87 upbm affinity estimate (log intensity, higher = more binding, comparable within an allelic series)"
same,binding signal,HOXA4 [7],"9.99 upbm affinity estimate (log intensity, higher = more binding, comparable within an allelic series)"
CCTTCCCG,binding signal,HOXA4 [1],"9.88 upbm affinity estimate (log intensity, higher = more binding, comparable within an allelic series)"
same,binding signal,HOXA4 [2],"9.86 upbm affinity estimate (log intensity, higher = more binding, comparable within an allelic series)"
same,binding signal,HOXA4 [5],"9.79 upbm affinity estimate (log intensity, higher = more binding, comparable within an allelic series)"
same,binding signal,HOXA4 [7],"9.89 upbm affinity estimate (log intensity, higher = more binding, comparable within an allelic series)"
AGGGCGAG,binding signal,HOXA4 [1],"9.83 upbm affinity estimate (log intensity, higher = more binding, comparable within an allelic series)"
same,binding signal,HOXA4 [2],"9.74 upbm affinity estimate (log intensity, higher = more binding, comparable within an allelic series)"
same,binding signal,HOXA4 [5],"9.74 upbm affinity estimate (log intensity, higher = more binding, comparable within an allelic series)"
same,binding signal,HOXA4 [7],"9.91 upbm affinity estimate (log intensity, higher = more binding, comparable within an allelic series)"
GATTTATA,binding signal,HOXA4 [1],"10.4 upbm affinity estimate (log intensity, higher = more binding, comparable within an allelic series)"
same,binding signal,HOXA4 [5],"11.4 upbm affinity estimate (log intensity, higher = more binding, comparable within an allelic series)"
CAATCACG,binding signal,HOXA4 [1],"10.3 upbm affinity estimate (log intensity, higher = more binding, comparable within an allelic series)"
same,binding signal,HOXA4 [2],"10.8 upbm affinity estimate (log intensity, higher = more binding, comparable within an allelic series)"
same,binding signal,HOXA4 [5],"11.2 upbm affinity estimate (log intensity, higher = more binding, comparable within an allelic series)"
same,binding signal,HOXA4 [7],"10.5 upbm affinity estimate (log intensity, higher = more binding, comparable within an allelic series)"
AATCGATG,binding signal,HOXA4 [1],"10.4 upbm affinity estimate (log intensity, higher = more binding, comparable within an allelic series)"
same,binding signal,HOXA4 [5],"11.7 upbm affinity estimate (log intensity, higher = more binding, comparable within an allelic series)"
CCCATGGC,binding signal,HOXA4 [1],"9.82 upbm affinity estimate (log intensity, higher = more binding, comparable within an allelic series)"
same,binding signal,HOXA4 [2],"9.81 upbm affinity estimate (log intensity, higher = more binding, comparable within an allelic series)"
same,binding signal,HOXA4 [5],"9.77 upbm affinity estimate (log intensity, higher = more binding, comparable within an allelic series)"
same,binding signal,HOXA4 [7],"9.85 upbm affinity estimate (log intensity, higher = more binding, comparable within an allelic series)"
CTCATCTA,binding signal,HOXA4 [1],"10.3 upbm affinity estimate (log intensity, higher = more binding, comparable within an allelic series)"
same,binding signal,HOXA4 [5],"11.5 upbm affinity estimate (log intensity, higher = more binding, comparable within an allelic series)"
CACCCTGG,binding signal,HOXA4 [1],"9.95 upbm affinity estimate (log intensity, higher = more binding, comparable within an allelic series)"
same,binding signal,HOXA4 [2],"9.74 upbm affinity estimate (log intensity, higher = more binding, comparable within an allelic series)"
same,binding signal,HOXA4 [5],"9.78 upbm affinity estimate (log intensity, higher = more binding, comparable within an allelic series)"
same,binding signal,HOXA4 [7],"9.87 upbm affinity estimate (log intensity, higher = more binding, comparable within an allelic series)"
CAATTTAG,binding signal,HOXA4 [1],"10.5 upbm affinity estimate (log intensity, higher = more binding, comparable within an allelic series)"
same,binding signal,HOXA4 [5],"12.1 upbm affinity estimate (log intensity, higher = more binding, comparable within an allelic series)"
AGTCCTTC,binding signal,HOXA4 [1],"9.96 upbm affinity estimate (log intensity, higher = more binding, comparable within an allelic series)"
same,binding signal,HOXA4 [2],"9.81 upbm affinity estimate (log intensity, higher = more binding, comparable within an allelic series)"
same,binding signal,HOXA4 [5],"9.61 upbm affinity estimate (log intensity, higher = more binding, comparable within an allelic series)"
same,binding signal,HOXA4 [7],"9.89 upbm affinity estimate (log intensity, higher = more binding, comparable within an allelic series)"
CTAATCTA,binding signal,HOXA4 [1],"10.3 upbm affinity estimate (log intensity, higher = more binding, comparable within an allelic series)"
same,binding signal,HOXA4 [5],"12 upbm affinity estimate (log intensity, higher = more binding, comparable within an allelic series)"
ACCCGTAG,binding signal,HOXA4 [1],"9.8 upbm affinity estimate (log intensity, higher = more binding, comparable within an allelic series)"
same,binding signal,HOXA4 [2],"9.7 upbm affinity estimate (log intensity, higher = more binding, comparable within an allelic series)"
same,binding signal,HOXA4 [5],"9.84 upbm affinity estimate (log intensity, higher = more binding, comparable within an allelic series)"
same,binding signal,HOXA4 [7],"9.82 upbm affinity estimate (log intensity, higher = more binding, comparable within an allelic series)"
AGTCCCCG,binding signal,HOXA4 [1],"9.96 upbm affinity estimate (log intensity, higher = more binding, comparable within an allelic series)"
same,binding signal,HOXA4 [2],"9.67 upbm affinity estimate (log intensity, higher = more binding, comparable within an allelic series)"
same,binding signal,HOXA4 [5],"9.89 upbm affinity estimate (log intensity, higher = more binding, comparable within an allelic series)"
same,binding signal,HOXA4 [7],"9.99 upbm affinity estimate (log intensity, higher = more binding, comparable within an allelic series)"
AATCCCCC,binding signal,HOXA4 [1],"9.83 upbm affinity estimate (log intensity, higher = more binding, comparable within an allelic series)"
same,binding signal,HOXA4 [2],"9.86 upbm affinity estimate (log intensity, higher = more binding, comparable within an allelic series)"
same,binding signal,HOXA4 [5],"9.87 upbm affinity estimate (log intensity, higher = more binding, comparable within an allelic series)"
same,binding signal,HOXA4 [7],"9.73 upbm affinity estimate (log intensity, higher = more binding, comparable within an allelic series)"

# Source: PMC11006913
